LASV entry inh = blocks Lassa virus binding to or entry into cells; Potency, µM (doses to about 37.9 µM), for the others: at the top dose activity change, negative = inhibition, usual class: inhibitors; actives 1.2% (n = 300,000); AID 540256; Lassa virus pseudotype entry inhibition, cell reporter; calls by dose curve; tested in HEK293 cells; also: potency is read from the fitted curve at half-maximal effect; % is scaled to controls: 0 for no effect and ±100 for the full control effect; nearly all actives have a fitted effect of over 50% in size
Cycloheximide cs = counter-screen for Shiga toxin inhibitors: cycloheximide protein synthesis inhibition; max response, %; actives 12% (n = 300,000); AID 2314; cell reporter, cycloheximide protein synthesis inhibition counterscreen; in the data active = max response mostly above about 13%, no sharp cut-off; inactive = mostly below about 14%; also: read at 38.3 µM for the half of the compounds with a filed dose; 0% is about no effect
Marburg entry inh = blocks Marburg virus binding to or entry into cells; Potency, µM (series often up to 37.8 µM), for inactives: top-dose activity change, negative = inhibition, usual class: inhibitors; Marburg virus pseudotyped entry inhibition, cell reporter; AID 540276; actives 1.8% (n = 300,000); calls by dose curve; tested in HEK293 cells; also: potency is read from the fitted curve at half-maximal effect; % is scaled to controls: 0 for no effect and ±100 for the full control effect
Shiga inhibitor = Shiga toxin inhibition; AID 2315; Vero cells, Shiga toxin protein synthesis inhibition reporter; actives 9.2% (n = 290,000); inhibition, % at 38.7 µM; in the data active = inhibition mostly above about 28%, no sharp cut-off; inactive = mostly below about 43%; also: 0% is about no effect
HCV inh = blocks hepatitis C virus; Huh7.5.1 HCVcc-Cre infection, luciferase reporter, 44 h; Potency, µM (highest dose often 41.8 µM), for the others: at the highest dose activity change, negative = inhibition, actives largely listed as inhibitors; actives 3.4% (n = 340,000); active = well fitted inhibition curve with a large enough effect; inconclusive = small, poorly fitted or top-dose-only effect, or another doubt; inactive = no such curve, though single readings can be large or run the other way; also: potency is read from the fitted curve at half-maximal effect; % is scaled to controls: 0 for no effect and ±100 for the full control effect
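Cells seeded at 1,000/well and cultured 4 h, then compounds added followed by HCVcc-Cre virus (~0.5 moi). After 44 h further culture, luciferase substrate was added, plates held 15 min at room temperature, and luminescence read for 15 sec.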
FMDV antiviral = foot and mouth disease virus antiviral activity | FMDV antiviral cell-based qHTS | Potency, µM (titrated, usually from 57.9 µM), without a hit: at the highest dose activity change, negative = inhibition, actives largely listed as inhibitors | actives 1.2% (n = 410,000); calls by dose curve; tested in HEK293T cells; also: read-out not given here; potency is read from the fitted curve at half-maximal effect; % is scaled to controls: 0 for no effect and ±100 for the full control effect; nearly all actives have a fitted effect of over 45% in size
* = called active by the depositor; ? = inconclusive; nt = no result given; [ ] = dose if it differs, or a comment. Rows were chosen to be rich in hits. Some 13% of all compounds tested hit in one or more screens of this group.

SMILES | LASV entry inh | Cycloheximide cs | Marburg entry inh | Shiga inhibitor | HCV inh | FMDV antiviral
Fc1ccc(N/N=C/c2cccnc2)c(F)c1 | nt | 31* | nt | 73* | -5% | 49%
CCN1CCc2c(sc(NC(=S)NC(=O)c3ccccc3)c2C#N)C1 | ? | 22 | 0% | 29 | -20% | 43%
Cc1[nH]c2c(ccc3ccccc32)c1C1C(CCN)C1(C)C (stereo not drawn) | ? | -2 | 26µM* | -15 | ? | ?
O=C(NNC1CC(=O)N(c2cccc(Cl)c2)C1=O)c1cccs1 (stereo not drawn) | ? | 11 | -3% | 39* | 25% | 14%
Cn1cc(CN(Cc2ccccc2)C[C@@H]2CCC(=O)N2)c(-c2ccccc2F)n1 | ? | 5 | -5%[46.1 µM] | -1 | 25% | 19%
CC1=CC[C@@H](C)O[C@@]2(C1)C(=O)N(Cc1ccc(Br)cc1)c1ccccc12 | ? | nt | 14%[14.2 µM] | nt | nt | nt
COc1ccc(/C=C/C(=O)NC2CCS(=O)(=O)C2)cc1 (stereo not drawn) | 23% | nt | 12% | nt | 11% | 13%
COc1ccccc1NC(=O)c1nnn(CC(=O)Nc2cc(C)cc(C)c2)c1N | nt | 1 | nt | -1 | -6% | -13%
Cc1ccc(S(=O)(=O)CCC(=O)Nc2nc(-c3ccccn3)cs2)cc1 | nt | nt | nt | nt | 13µM* | ?
COc1ccc(C(C(=O)NC2CCCCC2)N(C(=O)c2ccco2)c2ccccc2C(C)=O)cc1 (stereo not drawn) | nt | -5 | -6%[46.1 µM] | -4 | 1% | 20%
O=C(CCCc1nc2ccccc2s1)Nc1ccccc1 | -8%[46.1 µM] | 24 | 16%[46.1 µM] | 24 | 0% | 24%
CCn1cc(/C=C/C(=O)c2ccc(O)cc2)c(C)n1 | ? | 13* | ? | 15 | 9% | ?
CCN(Cc1ccccc1)S(=O)(=O)c1cc(C(=O)NC(C)C2CC3CCC2C3)ccc1OC (stereo not drawn) | 3.2µM* | 8 | ? | -3 | 11µM* | -29%
O=c1c(-c2ccccc2)cocc1-c1ccccc1 | nt | nt | nt | nt | nt | 44%
COc1cccc(NC(=O)c2cc(CN3C(=O)c4ccccc4C3=O)ccc2OC)c1 | 9% | -3 | ? | -10 | ? | -23%
O=C(c1ccc(F)cc1)N(Cc1cccs1)C1CCS(=O)(=O)C1 (stereo not drawn) | nt | -9 | nt | 1 | 6% | -14%
Cc1cc(C)cc(NC(=S)N2CCN(S(C)(=O)=O)CC2)c1 | 3% | -1 | 22% | -13 | 18% | -18%
O=C1NC2CCCCC2C(=O)N1OS(=O)(=O)c1ccccc1 (stereo not drawn) | -12% | nt | -15% | nt | 15% | 0%
c1ccc2c(OCCCCN3CCCC3)cccc2c1 | nt | -1 | nt | 13 | -23% | -4%
O=C(CN(c1cccc(C(F)(F)F)c1)S(=O)(=O)c1ccc(Cl)c([N+](=O)[O-])c1)NCc1ccccc1Cl | ? | 7 | ? | -3 | ? | 40µM*
COc1cc2c(cc1OC)[C@@H]1O[C@](CCCCN3C(=O)c4ccccc4C3=O)(C2)OC2=C1C(=O)c1ccccc1C2=O | nt | nt | -9%[14.2 µM] | nt | nt | nt
CN(C)CCN(C(=O)c1cccc(N2C(=O)CCC2=O)c1)c1nc2ccc(Br)cc2s1 | 7% | 13* | -11% | 35 | -13% | -11%
CCOC(=O)C1CCCN(S(=O)(=O)c2c(C)[nH]c(C)c2C(=O)N2CCCC2)C1 (stereo not drawn) | nt | 5 | nt | -2 | 6% | -5%
O=C(COc1cccnc1[N+](=O)[O-])NCCc1ccccc1 | 5% | 14* | ? | 16 | -2% | 18%
O=c1cc(C(F)(F)F)[nH]c2ccccc12 | nt | -2 | nt | -9 | -1% | -4%
SMILES | LASV entry inh | Cycloheximide cs | Marburg entry inh | Shiga inhibitor | HCV inh | FMDV antiviral
O=C(NC12CC3CC(CC(C3)C1)C2)c1ccco1 | -8% | 0 | -9% | -16 | -9% | 2%
O=C(N1CCCCC1)N1CCN(c2ccc(Cl)cc2)CC1 | ? | 1 | -25% | -2 | -13% | ?
CCCn1c(SCc2ccc(C(=O)OC)o2)nc2ccccc2c1=O | ? | 1 | ? | -8 | 31% | -26%
Cc1cccc(N2CN(Cc3cccnc3)CNC2=S)c1C | 11% | 15* | 3% | -6 | 1% | -16%
Clc1ccc(CNc2cnccn2)cc1 | -6% | 1 | 9%[46.1 µM] | 7 | -3% | 1%
CC(=O)Nc1ccc(/C=C/C(=O)c2ccc3c(c2)OCCO3)cc1 | -25% | 23* | 1%[46.1 µM] | 45* | -12% | -28%
COCC(C)NC(=O)c1cc2c(ccc3ccccc32)oc1=O (stereo not drawn) | nt | 24* | nt | 22* | -7% | 29%
CC1Cc2cc(S(=O)(=O)N3CCC(C(=O)N4CCCCC4)CC3)ccc2N1C(=O)C1CC1 (stereo not drawn) | 17%[46.1 µM] | 11 | ? | 1 | -5% | -13%
O=C(NCCc1ccccc1)c1ccc(=O)[nH]c1 | 26% | 26 | -1% | 57* | 16% | 46%
Cc1nc(Nc2cccc(O)c2)c2oc3ccccc3c2n1 | nt | 42* | nt | 52* | 13µM* | -23%
